Bioassay records as filed in PubChem BioAssay.
Insulin prom up: MIN6 insulin promoter up-regulation | MIN6 insulin promoter-GFP reporter, high-content imaging; active compounds read high | AID 1625 | 0.3% of 190,000 active | z-score at 5 µM;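 active = z-score above 3 at 5 µM with at least 500 cells counted in the well; inconclusive = wells under 500 cells, flagged as cytotoxic or low count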
ROMK primary: modulates human ROMK potassium channel activity | P48048 | Tet-inducible ROMK, thallium flux fluorescence; actives lie on both sides | B-score at 10 µM | 2% of 130,000 active | AID 1918;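 active = signal ratio slope over the read window, or its plate-corrected B-score, at least 3 SD from the plate mean, either direction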;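 note: B-score of the F/F0 ratio slope over 7 to 12 s after thallium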
Target sequence (P48048 whole entry, looked up): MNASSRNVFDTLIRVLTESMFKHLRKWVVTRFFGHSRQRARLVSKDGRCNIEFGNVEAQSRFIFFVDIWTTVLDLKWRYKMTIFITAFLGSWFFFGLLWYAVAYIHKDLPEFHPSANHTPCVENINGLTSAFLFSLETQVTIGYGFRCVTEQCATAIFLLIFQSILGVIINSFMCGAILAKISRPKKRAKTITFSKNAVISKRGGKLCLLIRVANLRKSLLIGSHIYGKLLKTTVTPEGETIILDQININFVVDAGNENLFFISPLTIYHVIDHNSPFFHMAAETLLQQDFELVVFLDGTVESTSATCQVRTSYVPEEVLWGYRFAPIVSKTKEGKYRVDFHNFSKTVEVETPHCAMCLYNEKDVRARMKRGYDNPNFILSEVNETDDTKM
WT yeast gro inh: growth inhibition of WT yeast, mitochondrial fusion screen. mitochondrial fusion phenotypic screen, WT strain. AID 1362. 2.1% of 190,000 active. inhibition, % at 10 µM; in the data active = inhibition above about 58%; tested in S. cerevisiae
INS promoter inh: TRM-6 insulin promoter activity inhibition. TRM-6 cells (human fetal islet line), insulin promoter-eGFP reporter, imaging; reporter expression induced with tamoxifen. inhibition, % at 2 µM. 0.9% of 130,000 active;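 active = inhibition above the mean plus 3 SD, with well images judged a real hit on visual review, cut at about 60% in these data, passing the limit was not always enough; inconclusive = inhibition over the cutoff but images rejected on review; inactive = inhibition not above the cutoff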
L major viab: reduces viability of Leishmania major promastigotes. resazurin fluorescence viability. inhibition, % at 10 µM. 9% of 200,000 active. AID 1063; in the data active = inhibition above about 50%;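 note: promastigotes grown with compound for 44 hours at 28 °C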
KCC2 mod: modulates chloride dependent transport by human KCC2; KCC2 cells, thallium flux FluoZin-2 fluorescence; B-score of Tl+ flux slope (higher = more flux/activation; lower = inhibition) at 10 µM; 2.2% of 190,000 active;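 active = thallium flux slope and its plate-corrected score both differing from the plate sample mean at a set confidence after two filtering rounds, in either direction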;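 note: slope of fluorescence scaled to starting intensity during 10 to 20 s after thallium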
KCC2 sec1: confirmation of human KCC2 transport modulators; shares compounds with KCC2 mod; HEK293-KCC2, thallium flux, FluoZin2 fluorescence; active compounds read high; normalised thallium flux (F/F0 slope) at 10 µM; 15% of 3,700 active; AID 1713;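 active = thallium flux slope above the same plate's solvent-only control mean plus 3 SD; inconclusive = the two replicate wells disagree; inactive = no significant difference from solvent-only control wells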
KCC2 bumet counter: thallium flux persisting under bumetanide in KCC2 cells, counter-screen secondary assay. HEK293-KCC2 + bumetanide/ouabain, thallium flux FluoZin2; active compounds read high. shares compounds with KCC2 mod. 49% of 3,700 active. normalized thallium flux at 10 µM;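 active = thallium entry rate above the same plate's blocked-transporter control wells by more than 3 SD; inconclusive = the two repeat wells disagree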;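 note: raw slope of fluorescence over initial fluorescence between 10 and 20 s after thallium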
KCC2 secondary2: confirmation of human KCC2 transport modulators | shares compounds with KCC2 mod | HEK293-KCC2, thallium flux FluoZin2 fluorescence; actives lie on both sides; F/F0 rise rate, 10–20 s post-thallium | normalized thallium flux at 10 µM | 23% of 3,700 active;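 active = thallium flux slope more than 3 SD above or below the plate's solvent-only control mean, mostly below; inconclusive = the two repeat wells disagreed; inactive = no significant shift from solvent-only controls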;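 note: raw slope with 0.1% DMSO as baseline and bumetanide as block control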
HEK293 Tl flux: counter-screen for KCC2 modulators: effect in parental HEK293 cells; shares compounds with KCC2 mod; thallium flux FluoZin2, ouabain; baseline-ratio fluorescence slope, 10–20 s after thallium; thallium flux rate (normalised fluorescence) at 10 µM; 46% of 3,700 active;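 active = thallium flux rate significantly above the same plate's solvent-only control wells, beyond their mean plus 3 SD; inconclusive = the two replicate wells gave conflicting results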
KCC2 retest ouab: confirmation of human KCC2 modulators with ouabain | 48% of 3,700 active | HEK293-KCC2, thallium flux FluoZin2 fluorescence; bidirectional: low = inhibitor, high = activator | raw Tl+ flux slope (below DMSO = inhibition, above = activation) at 10 µM | shares compounds with KCC2 mod | AID 1717;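 active = thallium flux slope beyond 3 SD from same-plate DMSO control mean in most replicates, usually higher, sometimes lower; inconclusive = repeat tests gave conflicting results; inactive = no significant difference from controls in most replicates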;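 note: slope of initial-normalized fluorescence between seconds 10 and 20 after thallium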
HEK counter2: parental HEK flux effect, counter-screen 2; shares compounds with KCC2 mod; HEK293 parental, thallium flux FluoZin-2 fluorescence slope; thallium flux slope at 10 µM; 33% of 3,700 active;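 active = thallium flux slope above the same plate's solvent-control mean plus 3 SD in both duplicate wells; inconclusive = duplicate wells that disagreed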;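 note: run without ouabain in cells lacking the KCC2 cotransporter; slope of fluorescence scaled to its starting value between 10 and 20 s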
Starred values were filed as active, the others as inactive; ? = inconclusive; nt = no result shown. Hits are enriched below; roughly 12% of the tested compounds scored in any of these assays.

SMILES | Insulin prom up | ROMK primary | WT yeast gro inh | INS promoter inh | L major viab | KCC2 mod | KCC2 sec1 | KCC2 bumet counter | KCC2 secondary2 | HEK293 Tl flux | KCC2 retest ouab | HEK counter2
COc1ccc(C(=O)NC(=S)N2CCN(c3ccc([N+](=O)[O-])cc3)CC2)cc1 | -0.46 | nt | 21 | -7 | -3 | 4.1* | 0.0063 | 0.012* | 0.032 | 0.0096* | 0.029* | 0.011*
CCN(CC)S(=O)(=O)c1cccc(NC(=O)C(=O)c2c(-c3ccccc3)cc3ccccn23)c1 | -1 | -0.33 | 18 | 17 | 98* | -2.9* | 0.0059 | 0.0037 | 0.027 | 0.0073 | 0.016 | 0.0099
O=C(COc1ncnc2ccccc12)Nc1cccc([N+](=O)[O-])c1 | -0.54 | -1.1 | 1 | nt | 0 | nt | nt | nt | nt | nt | nt | nt
O=C(O)C1CC=CCC1C(=O)Nc1ccccc1 (stereo not given) | 0.07 | 1.2 | -21 | 33 | -8 | nt | nt | nt | nt | nt | nt | nt
O=C(CSc1nc2ccccc2c(=O)n1Cc1ccc(F)cc1)NCc1cccs1 | 0.31 | nt | -37 | -19 | 34 | 27* | 0.0066 | 0.031* | 0.05* | 0.035* | 0.038* | 0.036*
CCOC(=O)c1cnc2ccc(C)cc2c1Sc1ccccc1C(=O)OC | -0.32 | -0.48 | 18 | nt | 0 | nt | nt | nt | nt | nt | nt | nt
CC(C)Cn1c(-c2ccc(Br)cc2)c[nH]c1=S | -0.7 | -1.5 | 41 | -25 | -2 | 22* | 0.0067 | 0.028* | ? | 0.025* | 0.029* | 0.025*
O=C(N/N=C\c1ccccn1)c1ccccc1O | -0.04 | nt | 5 | 29 | 69* | 5.4* | 0.019 | 0.013* | ? | 0.015* | 0.022* | 0.017*
C=CCn1c(C)cc(C(=O)CSc2nnc(NCc3ccccc3)s2)c1C | nt | 0.083 | 13 | -22 | 1 | -2.7* | 0.0067 | 0.0047 | 0.035 | ? | ? | 0.011
CC1=NN(c2nc3ccccc3[nH]2)C(=O)C1Cc1ccccc1 (stereo not given) | -5.3 | nt | nt | nt | nt | 8.6* | 0.0076 | 0.016* | 0.037 | 0.016* | 0.027* | 0.019*
C=CCN1C(=O)C(CC(=O)NCC)SC1=Nc1ccc(S(N)(=O)=O)cc1 (stereo not given) | nt | nt | -5 | -40 | -3 | 0.99 | nt | nt | nt | nt | nt | nt
C=CCN(CC=C)C(=S)NC(=O)/C=C/c1ccc(OC)cc1 | 0.19 | 0.64 | 5 | -15 | -3 | 74* | 0.01* | 0.14* | 0.096* | 0.11* | 0.11* | 0.087*
CCOc1ccc2c(c1)C(=NNC(=O)c1ccncc1)c1cc(OCC)ccc1-2 | -1.4 | 1.2 | -1 | nt | 100* | 30* | 0.015* | 0.033* | 0.032 | 0.018* | 0.079* | 0.012*
O=C(c1ccccc1)c1ccc(OCC(O)CNC2CCCc3ccccc32)cc1 (stereo not given) | -0.94 | nt | 34 | nt | 11 | 0.24 | nt | nt | nt | nt | nt | nt
COc1ccc(NC(=S)NCCc2ccc(S(N)(=O)=O)cc2)c(OC)c1 | -0.43 | nt | -16 | -7 | -2 | 0.81 | nt | nt | nt | nt | nt | nt
OCCCCNCc1cc(Br)ccc1OCc1ccccc1F | 0.61 | -0.34 | 7 | nt | 11 | 0.53 | nt | nt | nt | nt | nt | nt
COc1cccc(OC)c1C(=O)NC(=S)Nc1ccc2c(c1)OCCO2 | nt | -0.83 | 4 | -85 | -2 | 0.32 | nt | nt | nt | nt | nt | nt
COc1ccc(S(=O)(=O)N2CCCC(C(=O)Nc3cccnc3)C2)cc1Cl (stereo not given) | nt | nt | -9 | 8 | -1 | -0.92 | nt | nt | nt | nt | nt | nt
O=c1oc2cc(OCc3ccc(C(F)(F)F)cc3)ccc2cc1-c1ccccn1 | 0.01 | 0.95 | -2 | 38 | 1 | nt | nt | nt | nt | nt | nt | nt
O=C(Nc1ccc(Br)cc1)c1ccc(F)c(S(=O)(=O)N2CCN(c3ccccn3)CC2)c1 | -2.5 | 0.084 | 3 | 50 | 25 | 0.26 | nt | nt | nt | nt | nt | nt
CC(=O)CCn1c(=O)n(CCC(C)=O)c(=O)n(CCC(C)=O)c1=O | 0.51 | nt | -8 | 39 | -1 | 0.73 | 0.0094 | ? | 0.035 | 0.0083 | 0.024 | ?
CC(C)c1ccc(-c2csc(NC(=O)c3cccs3)c2C(=O)O)cc1 | nt | 1.6 | 5 | nt | 1 | 20* | 0.0072 | 0.045* | 0.027* | 0.021* | ? | ?
Cc1cc(C)nc(-n2ncc(C#N)c2N)n1 | 0.61 | -0.61 | 1 | nt | 1 | 0.42 | nt | nt | nt | nt | nt | nt
CCOC(=O)c1sc(NC(=O)c2c(C)noc2C)c(C(=O)OCC)c1C | nt | nt | nt | 32 | -4 | 0.062 | nt | nt | nt | nt | nt | nt
C(=N\NC1=Nc2cccc3cccc1c23)/c1cccnc1 | 0.01 | -0.39 | 10 | -117 | 13 | -3.8* | 0.0065 | ? | 0.029 | 0.0071 | 0.016* | 0.01
SMILES | Insulin prom up | ROMK primary | WT yeast gro inh | INS promoter inh | L major viab | KCC2 mod | KCC2 sec1 | KCC2 bumet counter | KCC2 secondary2 | HEK293 Tl flux | KCC2 retest ouab | HEK counter2
O=C(O)c1cccc(NCc2cccnc2)c1 | -0.27 | 0.3 | 5 | 16 | -4 | -0.75 | nt | nt | nt | nt | nt | nt
Cc1csc(NC(=O)C2CC(=O)N(Cc3ccco3)C2)n1 (stereo not given) | -0.87 | 0.48 | 15 | nt | -2 | 2.8* | 0.0058 | 0.0046 | 0.03 | 0.0078 | 0.019 | 0.0098
Cc1ccc(S(=O)(=O)N2CCOCC2)cc1NC(=O)c1cccc(S(=O)(=O)N2CCCC2)c1 | 0.58 | 0.75 | -23 | nt | -2 | -0.28 | nt | nt | nt | nt | nt | nt
CS(=O)(=O)N(CCc1ccccc1)CC(=O)NCc1ccco1 | 0.31 | -0.57 | -7 | 42 | 6 | nt | nt | nt | nt | nt | nt | nt
N#Cc1nc(COc2ccccc2F)oc1NCc1ccc(F)cc1 | 0.29 | nt | 2 | nt | -9 | nt | 0.0059 | 0.005 | ? | 0.0075 | ? | 0.011
Cc1cc(NC(=O)CSc2nc3ccccc3c(=O)n2Cc2ccc(F)cc2)no1 | 0.29 | 1 | 46 | -79 | -7 | 3.5* | 0.011 | 0.019* | 0.035 | ? | ? | ?
CCCN(CCC)S(=O)(=O)c1ccc(C(=O)Nc2nnc(-c3cc(OC)cc(OC)c3)o2)cc1 | -4.6 | nt | 0 | nt | 100* | 10* | 0.009 | 0.021* | 0.036 | ? | 0.029* | 0.013
O=C(CSc1nnc(-c2ccco2)n1Cc1ccccc1)c1ccc(F)cc1 | -0.22 | nt | 34 | -4 | 14 | -6.1* | 0.0059 | ? | 0.021* | 0.0055* | 0.012* | ?
CCN(Cc1nc(-c2cccc(Cl)c2)no1)CC1CCCO1 (stereo not given) | -0.31 | -0.36 | 4 | nt | 0 | -0.35 | nt | nt | nt | nt | nt | nt
CC(=O)c1cc(NC(=O)c2ccc(Cl)cc2)c(=O)oc1/C=C/N(C)C | nt | nt | 1 | -6 | -3 | -3* | ? | -0.0026* | 0.021* | 0.0027* | 0.008* | 0.0048*
C=CCn1c(C)cc(C(=O)CSc2nnc(Cc3ccccc3)o2)c1C | 0.18 | -1.1 | 11 | 7 | -4 | nt | 0.007 | 0.0062 | 0.03* | 0.0036 | 0.017* | 0.011
